Results on 36 sequences are retold here after article PMC5700166.

The target in assay [1] is T1, GST-Nv-NF-kB (Ser allele) (Nematostella vectensis, UniProt A7UNT2 2-411).
T1 sequence: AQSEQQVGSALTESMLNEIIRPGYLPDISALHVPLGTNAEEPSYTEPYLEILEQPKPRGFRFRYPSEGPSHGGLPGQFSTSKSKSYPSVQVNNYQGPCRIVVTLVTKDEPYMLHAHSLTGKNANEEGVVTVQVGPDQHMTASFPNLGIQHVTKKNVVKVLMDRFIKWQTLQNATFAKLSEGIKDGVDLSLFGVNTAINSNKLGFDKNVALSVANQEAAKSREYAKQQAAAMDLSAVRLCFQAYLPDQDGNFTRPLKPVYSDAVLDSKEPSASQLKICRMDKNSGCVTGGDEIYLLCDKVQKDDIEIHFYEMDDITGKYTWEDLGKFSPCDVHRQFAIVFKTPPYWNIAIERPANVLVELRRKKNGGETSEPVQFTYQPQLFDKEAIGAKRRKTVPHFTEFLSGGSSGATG
The assay can be described thus: protein-binding microarray (PBM); PBM: ~300 nM protein, 6 mM HEPES pH 7.8, 80 mM KCl, 0.5 mM EDTA, 0.5 mM EGTA, 6% glycerol, 35 ng/ul poly-dIdC, 1% milk, 1 h, room temperature; Ap Aiptasia and Nv Nematostella (sea anemones) / Co Capsaspora / Aq Amphimedon (sponge) / Dm Drosophila / Hu human; RHD is the Rel homology domain; high values mean tight binding. The settings on record: dsDNA, one strand shown.

The target in the next assay is GST-Hu-p50 (Homo sapiens, UniProt P19838 7-356). The assay is described as above. The settings on record: dsDNA, one strand shown.
Sequence of GST-Hu-p50 (P19838 7-356): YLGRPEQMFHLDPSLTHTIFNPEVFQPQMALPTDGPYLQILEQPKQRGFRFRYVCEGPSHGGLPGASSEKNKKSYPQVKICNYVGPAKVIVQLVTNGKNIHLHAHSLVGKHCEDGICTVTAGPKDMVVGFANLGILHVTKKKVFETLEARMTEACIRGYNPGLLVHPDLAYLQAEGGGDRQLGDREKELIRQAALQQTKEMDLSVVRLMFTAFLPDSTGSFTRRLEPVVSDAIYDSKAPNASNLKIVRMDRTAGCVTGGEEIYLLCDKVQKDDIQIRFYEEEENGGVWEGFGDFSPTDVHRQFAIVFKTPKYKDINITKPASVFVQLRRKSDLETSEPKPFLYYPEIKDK

As to “CCGATTAACATCAAAAATTTTCCTGATGTTAATCGGGTCTTGATTCGCTTGACGCTGCTG”, the values for the binding signal (in assay [1]; in the assay with GST-Hu-p50) were 1.32 z-score and 2.23 z-score, respectively.
On the same counts, the results for “CCGATTAACATCAGGAAAAACCCTGATGTTAATCGGGTCTTGATTCGCTTGACGCTGCTG” are 3.96 z-score and 4.56 z-score.
In the same order, the values of “CCGATTAACATCAATTTTCCCAATGATGTTAATCGGGTCTTGATTCGCTTGACGCTGCTG” are 4.62 z-score and 3.18 z-score.
On the same counts, the results for “CCGATTAACATCAATCACCCCCATGATGTTAATCGGGTCTTGATTCGCTTGACGCTGCTG” are 2.78 z-score and 3.76 z-score.
Consider “CCGATTAACATCAGGCATTTCCCTGATGTTAATCGGGTCTTGATTCGCTTGACGCTGCTG”, for which the binding signal in assay [1] came to 3.99 z-score; with GST-Hu-p50, 3.68 z-score.
Turning to “CCGATTAACATCACGGAAGTCCCTGATGTTAATCGGGTCTTGATTCGCTTGACGCTGCTG”, the binding signal amounted to 5.32 z-score in assay [1] and 4.43 z-score in the assay with GST-Hu-p50.
On the same counts, the results for “CCGATTAACATCACGTCCCCCCCTGATGTTAATCGGGTCTTGATTCGCTTGACGCTGCTG” are 4.17 z-score and 3.7 z-score.
On the same counts, the results for “CCGATTAACATCAGGGGGTTACATGATGTTAATCGGGTCTTGATTCGCTTGACGCTGCTG” are 4.94 z-score and 5.16 z-score.
“CCGATTAACATCAAGGGGGTAAATGATGTTAATCGGGTCTTGATTCGCTTGACGCTGCTG”: the binding signal in assay [1] worked out at 4.81 z-score; in the assay with GST-Hu-p50 it was 4.37 z-score.
In the same order, the values of “CCGATTAACATCAGGCGAGTCCCTGATGTTAATCGGGTCTTGATTCGCTTGACGCTGCTG” are 2.72 z-score and 2.61 z-score.
In the same order, the values of “CCGATTAACATCAGGGAATACCATGATGTTAATCGGGTCTTGATTCGCTTGACGCTGCTG” are 2.61 z-score and 1.46 z-score.
Consider “CCGATTAACATCACGGTATTTCCTGATGTTAATCGGGTCTTGATTCGCTTGACGCTGCTG”, for which the binding signal stood at 1.75 z-score in assay [1] and 1.48 z-score with GST-Hu-p50.
For the sequence “CCGATTAACATCAGGGGATCTACTGATGTTAATCGGGTCTTGATTCGCTTGACGCTGCTG”, the binding signal was 5.35 z-score in assay [1] and 4.5 z-score in the assay with GST-Hu-p50.
In the same order, the values of “CCGATTAACATCAAAAATCCCGATGATGTTAATCGGGTCTTGATTCGCTTGACGCTGCTG” are 2.85 z-score and 3.62 z-score.
In the same order, the values of “CCGATTAACATCAGGGAGTTCCATGATGTTAATCGGGTCTTGATTCGCTTGACGCTGCTG” are 2.53 z-score and 2.54 z-score.
In the same order, the values of “CCGATTAACATCAGGGAATCAGATGATGTTAATCGGGTCTTGATTCGCTTGACGCTGCTG” are 2.02 z-score and 1.19 z-score.
As to “CCGATTAACATCACCCGTTTCCCTGATGTTAATCGGGTCTTGATTCGCTTGACGCTGCTG”, the binding signal turned out to be 4.29 z-score in assay [1] and 2.75 z-score with GST-Hu-p50.
In the case of “CCGATTAACATCAGGGGGGACAATGATGTTAATCGGGTCTTGATTCGCTTGACGCTGCTG”, the values for the binding signal (in assay [1]; with GST-Hu-p50) were 4.45 z-score and 3.69 z-score, respectively.
On the same counts, the results for “CCGATTAACATCAGGTCGGGAAATGATGTTAATCGGGTCTTGATTCGCTTGACGCTGCTG” are 2.31 z-score and 1.27 z-score.
In the same order, the values of “CCGATTAACATCAGGGGCTGTACTGATGTTAATCGGGTCTTGATTCGCTTGACGCTGCTG” are 2.32 z-score and 3.36 z-score.
On the same counts, the results for “CCGATTAACATCAAAAAAACCCATGATGTTAATCGGGTCTTGATTCGCTTGACGCTGCTG” are 4.6 z-score and 4.37 z-score.
Take “CCGATTAACATCAGGAAGTCCCATGATGTTAATCGGGTCTTGATTCGCTTGACGCTGCTG”: the binding signal amounted to 4.19 z-score in assay [1] and 4.09 z-score with GST-Hu-p50.
On the same counts, the results for “CCGATTAACATCAGGGGAGAATATGATGTTAATCGGGTCTTGATTCGCTTGACGCTGCTG” are 6.21 z-score and 4.46 z-score.
For the sequence “CCGATTAACATCAGGGACTCCCATGATGTTAATCGGGTCTTGATTCGCTTGACGCTGCTG”, the binding signal in assay [1] worked out at 3.88 z-score; with GST-Hu-p50, 3.34 z-score.
In the same order, the values of “CCGATTAACATCAAACAAACCCCTGATGTTAATCGGGTCTTGATTCGCTTGACGCTGCTG” are 2.48 z-score and 3.95 z-score.
On the same counts, the results for “CCGATTAACATCAAAAAACCCACTGATGTTAATCGGGTCTTGATTCGCTTGACGCTGCTG” are 2.84 z-score and 3.37 z-score.
On the same counts, the results for “CCGATTAACATCAGGATTTTACCTGATGTTAATCGGGTCTTGATTCGCTTGACGCTGCTG” are 3.67 z-score and 2.65 z-score.
“CCGATTAACATCACCCTTGCAGGTGATGTTAATCGGGTCTTGATTCGCTTGACGCTGCTG”: the binding signal was 1.12 z-score in assay [1] and 2.18 z-score with GST-Hu-p50.
Take “CCGATTAACATCAGGGACAACCCTGATGTTAATCGGGTCTTGATTCGCTTGACGCTGCTG”: the binding signal in assay [1] was found to be 3.39 z-score; with GST-Hu-p50, 2.91 z-score.
Turning to “CCGATTAACATCAGGAATTCACCTGATGTTAATCGGGTCTTGATTCGCTTGACGCTGCTG”, the binding signal in assay [1] is 2.04 z-score; with GST-Hu-p50, 3.81 z-score.
On the same counts, the results for “CCGATTAACATCAAGGGATTTTCTGATGTTAATCGGGTCTTGATTCGCTTGACGCTGCTG” are 5.14 z-score and 4.49 z-score.
As to “CCGATTAACATCAAAAAAATACCTGATGTTAATCGGGTCTTGATTCGCTTGACGCTGCTG”, the binding signal in assay [1] was 4.89 z-score; with GST-Hu-p50, 3.43 z-score.
In the same order, the values of “CCGATTAACATCAGGAAATTTCCTGATGTTAATCGGGTCTTGATTCGCTTGACGCTGCTG” are 2.16 z-score and 2.5 z-score.
Regarding “CCGATTAACATCAGGGAAAAAACTGATGTTAATCGGGTCTTGATTCGCTTGACGCTGCTG”, the values for the binding signal (in assay [1]; with GST-Hu-p50) were 6.38 z-score and 4.02 z-score, respectively.
On the same counts, the results for “CCGATTAACATCACATTCTCCCCTGATGTTAATCGGGTCTTGATTCGCTTGACGCTGCTG” are 5.45 z-score and 3.4 z-score.
With “CCGATTAACATCAGGGAAACCACTGATGTTAATCGGGTCTTGATTCGCTTGACGCTGCTG”, the values for the binding signal (in assay [1]; in the assay with GST-Hu-p50) were 4.02 z-score and 3.94 z-score, respectively.
